MBNL1-CUG inh: MBNL1-poly(CUG) RNA binding inhibition | AID 2675 | Potency, µM (highest dose often 57.5 µM), for inactives: top-dose activity change, negative = inhibition, actives largely listed as inhibitors | hit rate 0.036% among 280,000 | TR-FRET MBNL1-His/biotin-(CUG)12 binding, 665/545 ratio; active = well fitted inhibition curve with a large enough effect in the signal ratio, with a control signal flat, not every such curve was filed as active; inconclusive = small, poorly fitted or top-dose-only effect, or effect the other way, or a change in a side signal; inactive = no such curve, though single readings can be large or run the other way; the % refers to the signal ratio; also: potency is read from the fitted curve at half-maximal effect; % is scaled to controls: 0 for no effect and ±100 for the full control effect
Target sequence (Q9NR56 whole entry, looked up): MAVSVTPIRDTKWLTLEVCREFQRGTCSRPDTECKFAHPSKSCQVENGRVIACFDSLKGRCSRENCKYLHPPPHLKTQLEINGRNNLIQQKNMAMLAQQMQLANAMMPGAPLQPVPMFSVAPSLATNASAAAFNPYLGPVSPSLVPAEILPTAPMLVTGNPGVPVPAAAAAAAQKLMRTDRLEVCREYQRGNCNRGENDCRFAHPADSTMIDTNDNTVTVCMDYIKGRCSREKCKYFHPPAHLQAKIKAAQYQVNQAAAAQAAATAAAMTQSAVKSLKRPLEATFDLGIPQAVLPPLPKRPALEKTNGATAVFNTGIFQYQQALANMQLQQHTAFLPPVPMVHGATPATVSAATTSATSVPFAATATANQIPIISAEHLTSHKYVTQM
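Ratiometric TR-FRET (665 over 545 nm, excitation 340 nm) tracks disruption of MBNL1-His/biotin-(CUG)12 complex after 60 min at room temperature, with compounds at 92 nM to 58 uM final.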
D3 antag: D3 dopamine receptor (human) antagonism. D3R cells, DiscoveRx beta-arrestin luminescence, antagonist mode; stronger effect = lower value. max response, negative = inhibition, %. hit rate 2.5% among 360,000. AID 652054; in the data active = max response below about -50%; inconclusive = no clear call, values can overlap the other calls; also: % is scaled to controls: 0 for no effect and ±100 for the full control effect
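Cells expressing the human receptor were seeded at 1500 cells/well, incubated overnight at 37 degrees C in 5% CO2, then exposed to library compounds with dopamine controls for 90 minutes at 37 degrees C before luminescent detection.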
PTHR1 agonist: agonists of human PTHR1 parathyroid hormone receptor; Q03431; HEK293 GP2 PTHR1 cells, GloSensor cAMP luminescence, 1 h; Potency, µM (top dose mostly 115 µM), for inactives: at the top dose activation, hits mostly activators; hit rate 0.075% among 410,000; AID 743266; also: potency is read from the fitted curve at half-maximal effect; nearly all actives have a fitted effect of over 55% in size
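HEK-293-derived GP2 cells expressing PTHR1 and a GloSensor cAMP reporter, 3,000/well, plated overnight, given luciferin plus IBMX (each 0.5 mM as added) for 1 h at 37 °C, then compound for 1 h at 37 °C. Luminescence was read after 15 min at room temperature.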
CBFb-RUNX1 inh: inhibitors of human CBF-beta and RUNX1 interaction; Q01196+Q13951; 230,000 tested, under 10 active; AlphaScreen CBFb-His/RUNX1-biotin binding, biochemical; Potency, µM (top dose mostly 59.8 µM), inactives show top-dose activity, negative = inhibition, usual class: inhibitors; also: % of control where 0% means no effect
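AlphaScreen proximity signal reports loss of binding between His-tagged CBF-beta and biotin-labelled RUNX1, each at 30 nM. Proteins are pre-associated for 20 minutes, compounds added for 15 minutes, then beads for 90 minutes, all at ambient temperature.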
a7 integrin act: integrin-mediated muscular dystrophy alleviation activation; alpha7betagal myoblasts, beta-gal FDG fluorescence, 48 h; Potency, µM (top dose mostly 38.3 µM), for the others: at the highest dose activation, usual class: activators; hit rate 0.064% among 350,000;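 also: potency is read from the fitted curve at half-maximal effect; 100% = response of the positive control SU9516; nearly all actives have a fitted effect of over 60% in size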
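alpha7betagal+/- myoblasts (passage 13, 250/well) treated 48 h at 37C with compounds at 1:260 dilution of DMSO stock. Lysed, then beta-galactosidase activity read as FDG fluorescence (ex 480/em 540) after 30 min, with pre-read for autofluorescence.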
D3 ag: D3 dopamine receptor (human) agonism; hit rate 0.58% among 410,000; P35462; max activation, %; D3R DiscoveRx beta-arrestin cells, luminescence, 90 min; AID 652048; in the data active = max activation above about 30%; also: 0% is about no effect
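Agonist mode: compounds and dopamine controls were applied to plated cells for 90 min at 37 degrees C after an overnight attachment at 1500 cells/well. Luminescent read-out followed 30 - 60 minutes at room temperature with DiscoveRx detection reagent.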
An asterisk follows results filed as active; i = inactive; ? = inconclusive; nt = no result given; [ ] = another dose, or the depositor's remark. A selection: hits, their analogues and other compounds. The true share with any hit is near 2.8%. Unless noted, calls follow the shape of the dose curve; as a rule, active = well fitted curve in the direction sought with a large enough effect; inconclusive = small, poorly fitted or top-dose-only effect, or another doubt; inactive = no such curve, though single readings can be large; an effect the other way counts as inactive or inconclusive.

SMILES	MBNL1-CUG inh	D3 antag	PTHR1 agonist	CBFb-RUNX1 inh	a7 integrin act	D3 ag
CCOc1ccc(NC(=O)c2oc(=O)c3ccccc3c2-c2ccc(C)cc2)cc1	nt	nt	i	nt	nt	15
CC(C)CC1OC(C(C)C)Cc2[nH]c(=S)[nH]c(=O)c21 (stereo not drawn)	nt	-51*	-5%	nt	nt	-4
COc1ccc(N2CCN(c3nc4ccc(C)cc4n4nnnc34)CC2)cc1	nt	nt	24%	nt	nt	73*
Cc1ccc(CNC(=O)Cn2ncn3cccc3c2=O)cc1	13%	8	i	nt	11%	1
Cn1nnc(NC(=O)c2ccco2)n1	1%	11	-19%	4%	-7%	1
Cc1ccc(N2C(=O)N(CC(=O)Nc3cc(Cl)ccc3C)C(=O)C2C)cc1 (stereo not drawn)	nt	-5	-52%	nt	10%	-11
COc1ccc(C(=O)NCc2ccccn2)cc1	-6%	-65*	i	8%	15%	-5
COc1ccc(N2CCN(C(=O)C(=O)c3cn(CC(=O)N4CCCC4)c4ccccc34)CC2)cc1	nt	15	-19%	nt	-29%	6
O=C1c2ccccc2S(=O)(=O)N1Cc1cc(=O)n2ccsc2n1	-4%	-76*	-1%[57.5 µM]	5%	-21%	-5
Cc1ccc(S(=O)(=O)N2c3ccccc3OC(C(=O)OC(C)(C)C)(C(=O)OC(C)(C)C)C2CC(=O)c2ccccc2)cc1 (stereo not drawn)	nt	-10	-25%	nt	nt	-10
O=C1N=c2ccccc2=C1c1c(O)n(-c2cccc(F)c2)[nH]c1=O	nt	?	-18%	-18%	-19%	-11
CSc1ccc(C(=O)C2CCCN(C(=O)Cn3cnnn3)C2)cc1 (stereo not drawn)	6%	-7	i	nt	-22%	0
CC(=O)N1CCCc2cc(S(=O)(=O)N(C)CC(=O)Nc3ccc(F)c(Cl)c3)ccc21	nt	nt	-94%	nt	nt	7
CCC(C)[C@H](NC(=O)NC1CCN(Cc2ccccc2)CC1)C(=O)OC (stereo partly drawn)	1%	-50*	i	5%	-3%	-38
CCc1oc(C(=O)O)cc1COC	5%	15	-25%	-2%	6%	0
Cc1cccc(OCCC(=O)NCC(c2ccccc2)N(C)C)c1 (stereo not drawn)	?	-60*	-8%[57.5 µM]	10%	-5%[7.66 µM]	-5
CSCCC(c1nnnn1C1CCCC1)N1CCN(C/C=C/c2ccccc2)CC1 (stereo not drawn)	nt	-78*	i	nt	nt	-18
CCC(Sc1nc2ncccc2[nH]1)C(=O)NCCc1ccccc1 (stereo not drawn)	-5%	-12	-51%	nt	1%	-8
CCS(=O)(=O)N1CCN(C(=O)c2cccnc2)CC1	-8%	27	-2%[57.5 µM]	4%	13%	3
Cc1cccc2c1N(CCCOc1ccc(C(C)(C)C)cc1)C(=O)C2=O	-2%	-22	-44%	-23%	-30%	-8
COc1ccc(S(=O)(=O)/N=C2/NC(=O)/C(=C\c3cc(OC)c(OC)cc3[N+](=O)[O-])S2)cc1	16%	-13	-1%[57.5 µM]	-7%	5%	1
Cc1c(N)nc([C@H](CC(N)=O)NC[C@H](N)C(N)=O)nc1C(=O)N[C@H](C(=O)N[C@H](C)[C@@H](O)[C@H](C)C(=O)N[C@H](C(=O)NCCc1nc(-c2nc(C(=O)NCCCCN=C(N)N)cs2)cs1)[C@@H](C)O)[C@@H](O[C@@H]1O[C@@H](CO)[C@@H](O)[C@H](O)[C@@H]1O[C@H]1O[C@H](CO)[C@@H](O)[C@H](OC(N)=O)[C@@H]1O)c1cnc[nH]1	nt	nt	nt	nt	nt	13
COc1ccc2[nH]cc(S(=O)(=O)c3ccc(C)c(C)c3)c(=O)c2c1	nt	nt	-8%	nt	nt	5
N#CC(C#N)=c1ccc2c(c1)NC1(CCCCC1)N=2	?	-78*	-88%	-27%	-39%	-22
Nc1cc2c(cc1C(=O)c1ccccc1)OCCO2	21%	-60*	-11%[57.5 µM]	-14%	4%	-1
SMILES	MBNL1-CUG inh	D3 antag	PTHR1 agonist	CBFb-RUNX1 inh	a7 integrin act	D3 ag
Cc1cc(N)c2cc(NC(=O)/C=C/c3ccccc3Cl)ccc2n1	nt	-83*	i	-22%	-62%	-15
COc1ccc(CCC(=O)N/N=C/c2ccc3c(c2)OCO3)cc1	nt	11	-12%	nt	-32%	14
COc1ccc(OCCCCn2c(-c3ccc(Cl)cc3)nc3ccccc3c2=O)cc1	nt	nt	i	nt	nt	-3
O=C(OC1CC2CC1[C@H]1CCCCN1C2=O)N1CCC(c2ccccc2)CC1 (stereo partly drawn)	nt	-3	-55%	nt	nt	0
O=c1c(N=Nc2ccc(O)cc2)c(-c2ccccc2)[nH]n1-c1ccc([N+](=O)[O-])cc1	?	-70*	i	-5%	5%	1
Cc1cccc2nc(CSc3nc4cc([N+](=O)[O-])ccc4s3)cn12	nt	1	-13%	-13%	-15%	1
COc1ccc(NC(=O)C(Cc2ccccc2)NS(=O)(=O)c2ccc3c(c2)CCN3C(C)=O)cc1 (stereo not drawn)	nt	nt	i	nt	nt	-4
COC(=O)N/N=C/c1cc(N=Nc2ccccc2)ccc1O	4%	-63*	-30%	-12%	-1%	-27
CCOC(=O)C1(CCOc2ccccc2)CCN(Cc2cccc3nonc23)CC1	-19%	-89*	-79%	12%	15%	-4
CCn1c(O)c(C2=c3ccccc3=NC2=O)c2cc(Br)ccc21	-8%	-80*	-30%	4%	-26%	-7
O=C(C1=NOC(CNc2ncc(C(F)(F)F)cc2Cl)C1)N1CCOCC1 (stereo not drawn)	-19%	0	-12%	-3%	-10%	-1
CCc1ccccc1NC(=O)C1CCN(c2nc3ccccc3[nH]2)CC1	nt	nt	i	nt	nt	2
CCC1CCc2sc(C(=O)NCC(c3ccc(OC)cc3)N3CCCC3)cc2C1 (stereo not drawn)	nt	-89*	-3%	nt	-56%	-9
CCCCNc1nc2ccccc2n1CC(=O)N1CCc2ccccc2C1	1%	-76*	-2%[57.5 µM]	5%	1%	-45
CCN(CC)CCNC(=O)c1ccc(Cn2c(SCc3ccccc3)nc3cccnc32)cc1	nt	nt	-12%	nt	nt	-14
OCCOCCN1CCN(C(c2ccccc2)c2ccc(Cl)cc2)CC1 (stereo not drawn)	-13%	-89*	-2%	7%	nt	-86
COCCCN1CCN(C2Cc3ccccc3Sc3ccc(Cl)cc32)CC1 (stereo not drawn)	-4%	-97*	i	nt	-40%	-17
COc1ccccc1-c1cc(C(F)(F)F)nc(S(=O)(=O)CCCC(=O)Nc2ccccc2F)n1	nt	nt	-3%	nt	nt	-24
CNc1nc(-c2ccccc2)c2sccc2n1	nt	-74*	?	nt	nt	-13

High-throughput results as filed in PubChem BioAssay.
